Six compounds from PubChem BioAssay can be followed below.

Active and inactive are the calls of the source.

Test [1] in a line: small molecules captured by biotinylated probe aFSTL3 – biochemical, small-molecule microarray, fluorescence 635/667, stem cell growth factor project, primary screen (AID 1064).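 Further: measures binding of the biotinylated anti-FSTL3 antibody to printed compounds.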 To be noted: higher = more signal.
A short description of test [2]: binders from COS7 lysate, DM2A8 probe, primary screen, torsin A project, cell lysate, small-molecule microarray, fluorescence 635/667 (AID 1065). To be noted: higher = more signal, COS7 lysate expressing mutant human TOR1A.
Test [3] can be described thus: small molecules captured by biotinylated probe aFGF2 – biochemical, small-molecule microarray, fluorescence 635/667, stem cell growth factor project, primary screen (AID 1067).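 Further: measures binding of biotinylated aFGF2 protein to printed compounds on slides; z-score merges feature fluorescence and signal-to-noise across triplicate slides.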 To be noted: higher = more signal.
The nature of test [4]: small molecules captured by biotinylated probe aFGF10 – biochemical, small-molecule microarray, fluorescence 635/667, stem cell growth factor project, primary screen (AID 1071).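 Further: score merges 667 nm spot intensity and signal to noise from triplicate slides.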 To be noted: higher = more signal.
The target of test [5] is Neurogenic locus notch homolog protein 2 (Homo sapiens) (UniProt Q04721). The test is described as follows: small molecules binding Notch2 protein – biochemical, small-molecule microarray, 635 nm fluorescence, stem cell growth factors, primary screen (AID 1073). The settings on record: higher = more signal.
For test [6], the target named is Pro-neuregulin-1, membrane-bound isoform (Homo sapiens) (UniProt Q02297). Briefly: small molecules binding neuregulin-1 protein – biochemical, small-molecule microarray, fluorescence 635/667, psychiatric disease protein project, primary screen (AID 1075).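 Further: score combines 667 nm spot fluorescence with signal to noise.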 The settings on record: NRG1 binding, 635 nm fluorescence, higher = more signal.
Test [7] concerns Neuregulin-1 EGF-like domain. Briefly: small molecules binding NRG1 EGF domain – biochemical, small-molecule microarray, 635 nm fluorescence, primary screen (AID 1081).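 Further: binding of the protein to compounds printed on small-molecule microarray slides.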 The settings on record: higher = more signal.
Test [8] can be described thus: FRG1 expression reporter modulators in myotubes – cell-based, C2C12 myotubes, firefly/Renilla luciferase, luminescence, FRG1 inhibition for FSHD, primary screen (AID 1084). To be noted: FRG1 promoter luciferase, higher = more signal, called active from +8 up or from −8 down.
Test [9] is described as follows: small molecules captured by biotinylated probe aFST – biochemical, small-molecule microarray, fluorescence 635/667, stem cell growth factor project, primary screen (AID 1086).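 Further: score merges 667 nm fluorescence with signal-to-noise of each printed compound spot.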 To be noted: higher = more signal.
A short description of test [10]: binders of probe aHhip on microarray, primary screen, stem cell growth factor project, biochemical, small-molecule microarray, fluorescence 635/667 (AID 1087).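 Further: score merges spot fluorescence at 667nm with spot signal to noise ratio.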 To be noted: higher = more signal.
The test system of test [11] is PRMT1 (protein arginine N-methyltransferase 1). The test is described as follows: small molecules binding arginine methyltransferase PRMT1 – biochemical, small-molecule microarray, 635 nm fluorescence, primary screen (AID 1088).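 Further: binding of Prmt1 protein to compounds spotted on small-molecule microarray slides.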 To be noted: higher = more signal.
Test [12] in a line: growth effects on S. cerevisiae YJM789 – YJM789 clinical isolate, OD600, 24 h, basal, primary screen (AID 1089).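 Further: growth of clinical yeast isolate S. cerevisiae YJM 789 seeded 1000 cells per well; test concentration not given here.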 The settings on record: higher = more signal, called active from +8 up or from −8 down.
Test [13] can be described thus: S. pombe growth modifiers, basal conditions – strain 972, OD600, 24 h, no modulator, primary screen (AID 1090).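 Further: basal condition with compound alone and no growth modifier present; test concentration not given here.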 To be noted: S. pombe 972 growth, higher = more signal, called active from +8 up or from −8 down.
The nature of test [14]: budding yeast growth modifiers under rapamycin – strain BY4716, OD600, 96 h, primary screen (AID 1091). Further: test concentration not given here. The settings on record: S. cerevisiae BY4716 + rapamycin, higher = more signal, called active from +8 up or from −8 down.
The target of test [15] is Torsin-1A-interacting protein 2 (Homo sapiens) (UniProt Q8NFQ8). Briefly: small molecules binding lysate-expressed LULL1 – cell lysate, human LULL1 lysate, 635/667 nm fluorescence, primary screen (AID 1092).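 Further: probe is lysate of COS7 cells overexpressing human LULL1; score merges per-feature 667 nm fluorescence with signal-to-noise.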 The settings on record: small-molecule microarray, hLULL1 lysate binding, 635 nm fluorescence; higher = more signal.
Test [16] in a line: optical density change of DRC41 E. coli – strain DRC41, OD650, 24 h, E. coli filamentation project, primary screen (AID 1093).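 Further: MC1000 strain lacking acrAB efflux and sulA so SOS filamentation is blocked; test concentration not given here.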 The settings on record: E. coli DRC41 growth, higher = more signal, called active from +8 up or from −8 down.
Test [17] in a line: probe aLefty2 binding to arrayed compounds – biochemical, biotinylated probe, 635/667 nm fluorescence, primary screen (AID 1094).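 Further: score merges spot fluorescence near 667 nm with spot signal-to-noise ratio.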 The settings on record: small-molecule microarray, higher = more signal.
Test [18] relates to Noggin (protein binding on small-molecule microarray). The test is described as follows: small molecules binding Noggin protein – biochemical, 635/667 nm fluorescence, primary screen (AID 1095).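 Further: score merges 667 nm feature fluorescence with signal to noise over triplicate slides.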 To be noted: 635 nm fluorescence, higher = more signal.
The target in test [19] is Neurogenic locus notch homolog protein 3 (Homo sapiens) (UniProt Q9UM47). Briefly: small molecules binding NOTCH3 protein – biochemical, 635/667 nm fluorescence, primary screen (AID 1096). To be noted: small-molecule microarray, 635 nm fluorescence, higher = more signal.
The nature of test [20]: probe aEGFR binding to arrayed compounds – biochemical, biotinylated probe, 635/667 nm fluorescence, primary screen (AID 1097).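 Further: probe is a biotinylated anti-EGFR antibody binding compounds printed on slides; score combines fluorescence near 667 nm and signal to noise of each spot.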 The settings on record: small-molecule microarray, higher = more signal.

Chain of Neurogenic locus notch homolog protein 3 (Homo sapiens) (Q9UM47 whole entry, looked up): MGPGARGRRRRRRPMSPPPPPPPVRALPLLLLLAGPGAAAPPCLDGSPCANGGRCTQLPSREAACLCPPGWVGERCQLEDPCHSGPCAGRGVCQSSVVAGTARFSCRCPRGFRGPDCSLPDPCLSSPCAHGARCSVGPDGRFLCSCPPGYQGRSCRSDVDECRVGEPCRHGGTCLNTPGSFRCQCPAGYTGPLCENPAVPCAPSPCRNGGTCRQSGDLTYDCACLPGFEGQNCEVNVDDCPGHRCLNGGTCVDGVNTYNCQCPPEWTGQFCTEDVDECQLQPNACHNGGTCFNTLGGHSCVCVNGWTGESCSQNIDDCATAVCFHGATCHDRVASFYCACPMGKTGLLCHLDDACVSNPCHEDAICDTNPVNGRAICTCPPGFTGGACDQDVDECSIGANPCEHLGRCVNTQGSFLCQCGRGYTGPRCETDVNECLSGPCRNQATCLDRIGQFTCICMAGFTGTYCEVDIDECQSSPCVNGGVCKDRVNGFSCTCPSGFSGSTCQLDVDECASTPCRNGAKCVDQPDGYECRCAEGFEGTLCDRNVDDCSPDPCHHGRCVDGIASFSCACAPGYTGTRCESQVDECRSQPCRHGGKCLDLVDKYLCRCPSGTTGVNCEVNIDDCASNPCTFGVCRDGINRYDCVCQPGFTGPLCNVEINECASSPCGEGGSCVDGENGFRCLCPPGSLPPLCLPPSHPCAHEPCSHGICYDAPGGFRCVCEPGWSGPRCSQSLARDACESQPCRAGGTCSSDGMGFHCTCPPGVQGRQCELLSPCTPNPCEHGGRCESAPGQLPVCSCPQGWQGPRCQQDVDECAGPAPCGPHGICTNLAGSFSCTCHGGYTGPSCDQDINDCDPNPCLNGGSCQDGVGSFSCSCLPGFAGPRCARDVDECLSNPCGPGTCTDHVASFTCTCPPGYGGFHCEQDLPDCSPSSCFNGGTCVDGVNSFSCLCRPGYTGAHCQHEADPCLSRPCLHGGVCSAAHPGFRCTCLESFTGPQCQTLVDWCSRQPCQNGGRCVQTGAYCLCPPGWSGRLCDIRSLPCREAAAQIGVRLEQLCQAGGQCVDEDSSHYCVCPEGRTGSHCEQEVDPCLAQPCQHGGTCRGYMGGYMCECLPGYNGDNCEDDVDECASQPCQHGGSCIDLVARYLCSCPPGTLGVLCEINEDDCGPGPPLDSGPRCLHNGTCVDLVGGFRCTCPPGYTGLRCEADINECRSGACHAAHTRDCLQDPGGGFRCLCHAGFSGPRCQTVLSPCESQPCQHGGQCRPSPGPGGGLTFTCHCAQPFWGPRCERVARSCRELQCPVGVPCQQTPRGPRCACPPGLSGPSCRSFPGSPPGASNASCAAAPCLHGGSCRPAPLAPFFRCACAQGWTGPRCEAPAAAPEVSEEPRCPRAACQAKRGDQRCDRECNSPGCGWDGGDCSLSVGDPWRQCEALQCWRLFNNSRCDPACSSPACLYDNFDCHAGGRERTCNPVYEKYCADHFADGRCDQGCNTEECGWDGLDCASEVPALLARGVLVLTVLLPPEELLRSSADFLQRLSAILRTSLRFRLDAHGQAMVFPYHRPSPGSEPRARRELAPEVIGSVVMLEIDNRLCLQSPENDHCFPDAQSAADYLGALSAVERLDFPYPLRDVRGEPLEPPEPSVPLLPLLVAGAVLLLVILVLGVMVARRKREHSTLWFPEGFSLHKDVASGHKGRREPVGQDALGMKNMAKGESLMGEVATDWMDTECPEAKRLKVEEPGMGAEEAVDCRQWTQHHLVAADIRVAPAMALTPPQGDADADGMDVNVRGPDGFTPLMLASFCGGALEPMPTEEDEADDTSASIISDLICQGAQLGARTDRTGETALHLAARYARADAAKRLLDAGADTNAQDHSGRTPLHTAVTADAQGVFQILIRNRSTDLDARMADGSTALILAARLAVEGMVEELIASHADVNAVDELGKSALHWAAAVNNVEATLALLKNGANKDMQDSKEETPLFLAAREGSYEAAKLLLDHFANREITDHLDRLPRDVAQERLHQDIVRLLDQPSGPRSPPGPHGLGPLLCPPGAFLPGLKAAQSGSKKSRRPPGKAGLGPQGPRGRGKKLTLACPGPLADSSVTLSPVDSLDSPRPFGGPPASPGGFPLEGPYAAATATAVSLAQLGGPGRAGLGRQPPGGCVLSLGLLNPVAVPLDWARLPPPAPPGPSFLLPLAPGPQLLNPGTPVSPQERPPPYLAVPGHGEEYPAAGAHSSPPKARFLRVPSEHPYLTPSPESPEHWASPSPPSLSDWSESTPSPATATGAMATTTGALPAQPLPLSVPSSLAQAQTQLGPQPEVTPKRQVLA
Chain of Pro-neuregulin-1, membrane-bound isoform (Homo sapiens) (Q02297 whole entry, looked up, the tested form may be a part, canonical isoform): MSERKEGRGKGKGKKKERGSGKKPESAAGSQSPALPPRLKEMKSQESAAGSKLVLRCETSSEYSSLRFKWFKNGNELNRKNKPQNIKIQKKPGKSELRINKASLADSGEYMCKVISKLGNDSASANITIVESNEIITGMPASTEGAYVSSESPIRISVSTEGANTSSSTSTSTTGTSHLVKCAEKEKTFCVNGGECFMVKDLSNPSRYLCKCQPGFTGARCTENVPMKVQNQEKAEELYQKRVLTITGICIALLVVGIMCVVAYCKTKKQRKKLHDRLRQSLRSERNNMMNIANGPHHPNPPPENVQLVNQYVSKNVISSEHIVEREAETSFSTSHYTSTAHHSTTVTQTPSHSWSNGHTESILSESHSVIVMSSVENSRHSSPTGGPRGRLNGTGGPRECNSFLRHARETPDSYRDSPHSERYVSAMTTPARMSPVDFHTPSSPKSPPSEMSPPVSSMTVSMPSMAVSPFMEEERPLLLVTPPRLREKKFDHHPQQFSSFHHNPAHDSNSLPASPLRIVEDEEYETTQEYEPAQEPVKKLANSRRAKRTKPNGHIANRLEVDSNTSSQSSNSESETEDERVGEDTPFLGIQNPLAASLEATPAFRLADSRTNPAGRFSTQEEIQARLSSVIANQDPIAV
Chain of Torsin-1A-interacting protein 2 (Homo sapiens) (Q8NFQ8 whole entry, looked up): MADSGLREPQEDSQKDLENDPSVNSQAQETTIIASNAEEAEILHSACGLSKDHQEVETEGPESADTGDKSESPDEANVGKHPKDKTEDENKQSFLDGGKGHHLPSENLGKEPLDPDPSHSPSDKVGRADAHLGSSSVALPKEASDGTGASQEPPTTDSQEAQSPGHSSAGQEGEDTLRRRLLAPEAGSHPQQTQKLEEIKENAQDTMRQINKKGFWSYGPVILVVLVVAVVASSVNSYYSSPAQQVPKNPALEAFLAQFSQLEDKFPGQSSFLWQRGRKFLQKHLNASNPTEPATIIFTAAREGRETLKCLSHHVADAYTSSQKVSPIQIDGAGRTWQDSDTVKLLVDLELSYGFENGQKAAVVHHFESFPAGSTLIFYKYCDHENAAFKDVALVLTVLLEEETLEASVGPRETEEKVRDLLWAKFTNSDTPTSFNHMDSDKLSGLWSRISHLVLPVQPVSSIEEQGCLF

For `C=CCNC(=O)[C@@H]1[C@H]2C(=O)O[C@H](c3ccccc3)[C@H](c3ccccc3)N2[C@H](c2ccc(O)cc2)[C@@]12C(=O)N(C(=O)OCCOC)c1ccc(C#CC3(O)CCCCCC3)cc12`, the composite z-score in [1] is 0.564; in test [2] it was -0.548; in [3], -0.176; in [4] it was -1.52; in [5], -2.26; in [6], -0.712. Besides, the composite z-score in test [7] is -0.895; in test [9], -1.19; in [10], -0.312; in test [11], -0.14; in test [15] it was -1.28; in test [17], 0.143. For the same compound, the composite z-score in test [18] was -0.669; in test [19] it was -0.904; in test [20], -0.305. Further, the z-score in test [8] was -0.659 (inactive); in [12], -0.857 (inactive); in test [13], 0.183 (inactive); in [14], -0.26 (inactive); in test [16] it was 1.23 (inactive).

As to `[N-]=[N+]=NCc1ccccc1[C@@H]1OC(c2ccc(OCCCO)cc2)=N[C@]1(CCS(=O)(=O)c1ccccc1)C(=O)NCC(O)CO` (stereo not given in full), the composite z-score in test [1] amounted to 0.445; in test [2], 0.92; in test [3], 0.067; in test [4], 0.367; in test [5], 1.53; in [6] it was 2. The composite z-score in test [7] is 1.23; in [9], 0.923; in [10], -0.0994; in [11], 1.54; in [15] it was 3.85; in [17] it was 0.267. In addition, the composite z-score was 1 in test [18], 0.832 in test [19] and -0.0435 in test [20]. Moreover, the z-score in test [8] was -0.547 (inactive); in [12], -1.69 (inactive); in test [13], -0.741 (inactive); in test [14] it was 0.897 (inactive); in test [16] it was 0.171 (inactive).

Take `CC(C)C(=C=CC[C@H](O)c1cccc(OCCO)c1)C[C@H](O)c1cc(Cl)cc(Cl)c1O`: the composite z-score is -0.205 in test [1]; -0.178 in test [2]; -0.116 in [3]; 0.792 in [4]; -0.022 in test [5]; 0.462 in [6]. Besides, the composite z-score in [7] was 0.827; in [9] it was 0.53; in [10], 0.0722; in test [11], 1.03; in test [15] it was 2.37; in test [17], -0.114. The results for the composite z-score in test [18], in test [19] and in test [20] were 0.665, 0.964 and -0.0626, respectively. In addition, the z-score in test [8] is 0.209 (inactive); in [12], 0.834 (inactive); in [13], -1.06 (inactive); in test [14] it was -0.129 (inactive); in [16] it was 0.236 (inactive).

Regarding `[N-]=[N+]=Nc1ccccc1[C@H]1OC(c2ccc(OCCCO)cc2)=N[C@@]1(CCS(=O)(=O)c1ccccc1)C(=O)NCCN1CCOCC1`, the composite z-score in test [1] came out at 0.052; in test [2], 0.0825; in test [3], 0.115; in test [4], 0.839; in test [5] it was 1.28; in test [6], 1.35. Moreover, the composite z-score in [7] is 1.12; in test [9], 1.58; in [10] it was -0.166; in test [11] it was 1.55; in test [15], 3.3; in test [17], 0.414. Moreover, the composite z-score came to 0.55 in test [18], 0.839 in [19] and 0.154 in test [20]. The z-score was 5.72 (inactive) in [8]; 0.299 (inactive) in test [12]; 1.13 (inactive) in test [13]; 0.683 (inactive) in [14]; 0.17 (inactive) in test [16].

For `C=C(COC)/C(=C/C[C@H](OC(C)=O)c1ccc(OCCO)cc1)c1cc(C(=O)OC)ccc1OC`, the composite z-score was -0.391 in test [1]; 1.91 in [2]; -0.1 in test [3]; 1.03 in test [4]; 0.277 in test [5]; 0.697 in test [6]. In addition, the composite z-score is 1.24 in test [7]; 0.0308 in test [9]; -0.476 in test [10]; 1.53 in [11]; 0.914 in test [15]; -0.119 in test [17]. Moreover, the composite z-score in [18] was 1.68; in test [19], 0.794; in [20], -0.126. Further, the z-score in [8] is -0.658 (inactive); in test [12] it was 0.092 (inactive); in [13] it was -1.08 (inactive); in test [14], -0.656 (inactive); in test [16] it was 1.23 (inactive).

Regarding `CCOC(=O)C[C@H]1[C@H](OC(=O)Cc2ccc3c(c2)OCO3)[C@@H](NC(=O)CC(C)C)c2cc(OCCCO)ccc2N1C(=O)Cc1ccc(OC)cc1`, the composite z-score in test [1] was -0.244; in test [2], 0.0682; in test [3], -0.114; in test [4] it was 0.103; in [5], -0.0727; in test [6] it was -0.308. For the same compound, the composite z-score in [7] was 0.258; in [9], -0.207; in test [10], -0.245; in test [11] it was 0.336; in test [15], 1.09; in test [17], -0.134. The composite z-score in [18] was -0.0273; in test [19] it was 0.0046; in test [20] it was -0.111. Further, the z-score in test [8] was -2.61 (inactive); in test [12] it was -1.88 (inactive); in test [13], -0.843 (inactive); in [14] it was -0.733 (inactive); in test [16] it was 1.38 (inactive).
